# Bioassay records as filed in PubChem.
# NPC1 promoter act: NPC1 promoter activation; Huh7 NPC1 promoter luciferase reporter, 24 h; Potency, µM (titrated, usually from 9.22 µM), without a hit: at the highest dose activation, hits mostly activators; 2.4% of 320,000 active; AID 485313; also: % of control where 0% means no effect; nearly all actives have a fitted effect of over 60% in size
#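 Huh7 reporter cells (NPC1 promoter driving luciferase) are dosed with compound for 24 h at 37 °C, 5% CO2; luciferase detection reagent is then added and luminescence measured after 10 min at ambient temperature.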
# ELG1 genotoxic: induces genotoxicity in HEK293T cells with luciferase-tagged ELG1. HEK293T ELG1-luciferase reporter, luminescence, 16 h. Potency, µM (titrated, usually from 46 µM), inactives show at the highest dose activity change, positive = activation, hits mostly activators. 1.3% of 330,000 active. AID 504466; also: % of control where 0% means no effect; nearly all actives have a fitted effect of over 60% in size
#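 Screening used a luciferase reporter fused to human ELG1 in HEK293T cells. Luminescence was read on a CCD plate imager after 16 hr exposure and 30 min ONE-Glo incubation.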
# SMN2 splice enh: increases expression of the SMN2 splice variant; HEK293 SMN2-luciferase splicing reporter, luminescence, 30-36 h; 2.8% of 210,000 active; Potency, µM (series often up to 46.1 µM), inactives show at the highest dose activity change, positive = activation, hits mostly activators; also: % of control where 0% means no effect; nearly all actives have a fitted effect of over 55% in size
#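 qHTS luciferase splicing reporter: luminescence rises when SMN2 exon 7 is included in transfected HEK293 cells. Compound exposure lasted 30-36 h at 37C, with 4.5 mM final sodium butyrate as control, followed by a ONE-Glo read.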
# ELG1 repair inh: ELG1-dependent DNA repair inhibition; AID 504467; HEK293T ELG1-luciferase reporter, luminescence, 16 h; DNA damage induced by 5-fluorouridine; 2.3% of 330,000 active; Potency, µM (titrated, usually from 46.1 µM), without a hit: at the top dose activity change, negative = inhibition, hits mostly inhibitors; also: % is scaled to controls: 0 for no effect and ±100 for the full control effect; nearly all actives have a fitted effect of over 55% in size
#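 DMSO vehicle served as the neutral condition. Each well held 2,000 cells given 5-fluorouridine plus compound; after 16 hr at 37 °C/5% CO2, ONE-Glo was added and luciferase measured 30 min later.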
# FLuc counter: counter-screen for miR-21 project: firefly luciferase inhibitors or activators | purified FLuc, Km substrates, luminescence inhibition | Potency, µM (doses to about 57.5 µM), without a hit: at the top dose activity change, negative = inhibition, actives largely listed as inhibitors | 6.9% of 360,000 active;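 also: plate controls were vehicle for no effect and reference inhibitor for full effect; nearly all actives have a fitted effect of over 55% in size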
# Target sequence (P08659 whole entry, looked up): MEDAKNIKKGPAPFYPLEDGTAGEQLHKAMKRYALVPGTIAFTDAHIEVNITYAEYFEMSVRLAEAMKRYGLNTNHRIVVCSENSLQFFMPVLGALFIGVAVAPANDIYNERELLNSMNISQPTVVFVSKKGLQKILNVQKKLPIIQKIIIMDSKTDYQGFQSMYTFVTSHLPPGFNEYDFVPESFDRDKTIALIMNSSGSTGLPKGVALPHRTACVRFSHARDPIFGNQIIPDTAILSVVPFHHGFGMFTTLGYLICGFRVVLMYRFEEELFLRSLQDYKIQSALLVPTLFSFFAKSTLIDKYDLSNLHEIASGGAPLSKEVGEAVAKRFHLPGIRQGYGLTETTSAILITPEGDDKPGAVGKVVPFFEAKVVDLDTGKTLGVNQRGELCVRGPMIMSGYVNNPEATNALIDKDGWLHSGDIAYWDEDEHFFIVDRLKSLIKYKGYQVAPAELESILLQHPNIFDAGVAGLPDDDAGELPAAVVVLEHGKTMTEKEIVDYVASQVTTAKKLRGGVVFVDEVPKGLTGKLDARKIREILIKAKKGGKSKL
#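 Purified P. pyralis luciferase (10nM final) with 10uM D-luciferin and 10uM ATP (Km levels) in 50mM Tris acetate pH 7.5, 10mM Mg acetate, 0.01% Tween-20, 0.05% BSA; qHTS 6-point titration, ~60 µM downward; luminescence read.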
# Rab9 prom act: activators of Rab9 promoter | Huh7 Rab9 promoter-luciferase reporter, luminescence, 24 h | Potency, µM (top dose mostly 9.22 µM), for the others: top-dose activation, negative = inhibition, hits mostly activators | 2.8% of 320,000 active; also: % of control where 0% means no effect; nearly all actives have a fitted effect of over 60% in size
#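 Promoter activation is measured as luciferase luminescence in Huh7 cells stably transfected with a Rab9 promoter–luciferase construct, following 24 h compound exposure at 37 °C and 10 min reagent incubation at ambient temperature.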
# Starred values were filed as active, the others as inactive; ? = inconclusive; · = no result given; [ ] = remark or other dose. Hits are enriched below; roughly 9.3% of the tested compounds scored in any of these assays. Calls follow the shape of the dose curve; as a rule, active = well fitted curve in the direction sought with a large enough effect; inconclusive = small, poorly fitted or top-dose-only effect, or another doubt; inactive = no such curve, though single readings can be large; an effect the other way counts as inactive or inconclusive. Potency is read from the fitted curve at half-maximal effect.
SMILES,NPC1 promoter act,ELG1 genotoxic,SMN2 splice enh,ELG1 repair inh,FLuc counter,Rab9 prom act
Cc1ccc(-c2cc(C(=O)N/N=C\c3cnn(C)c3C)c3ccccc3n2)cc1C,12%,?,1%,-17%,0.67µM*,25%
c1ccc2[nH]c(-c3ccnc4ccccc34)nc2c1,?,?,?,?,24µM*,3.5µM*
CCC(C(=O)Nc1cc(-c2nc3cccnc3s2)ccc1C)c1ccccc1 (configuration not stated),·,·,·,·,11µM*,·
CC(=O)NCCc1cc2ccc(C)c(C)c2[nH]c1=O,-2%,17%,?,?,3%,-6%
CCOc1ccc(C(C)=O)cc1COc1ccc(C)nc1[N+](=O)[O-],-29%,-2%,·,-17%,0%,-24%
CCCNC(=O)c1ccc(CN2CCOCC2)cc1,8%,3%,-1%,10%,-7%,-2%
Cc1cc2nc(-c3ccc(SCC(=O)Nc4nccs4)nc3)[nH]c2cc1C,3.5µM*,?,?,?,?,2.5µM*
NS(=O)(=O)c1ccc(CCNC(=O)CNCCc2ccc(C(F)(F)F)cc2)cc1,-13%,-5%,·,21µM*,-1%,-10%
O=C(c1cn(-c2ccccc2)nc1-c1cccs1)N1CCN(c2ccc(F)cc2)CC1,2%,-8%,·,?,13µM*,-3%
COc1ccc(-n2nnc(C(=O)Nc3ccccc3F)c2N)cc1,·,·,7.1µM*,·,2.4µM*,·
CC(C)(C)C1CCc2c(sc3c2C(=O)NC(c2ccco2)N3)C1 (configuration not stated),?,13%,13µM*,?,3µM*,2.5µM*
CN(Cc1cccc(Cl)c1)C(=O)C1CSC2(C)CCC(=O)N12 (configuration not stated),1%,-2%,·,3%,-2%,-4%
CC(=O)NC(CC(=O)O)C(=O)O (configuration not stated),-9%,-7%,6%,27%,5%,0%
CCOc1ccc(CCNC(=O)Cn2ncn3nc(-c4ccc(OC)cc4)cc3c2=O)cc1,14%,?,·,?,-5%,19%
C=C1C(=O)O[C@@]23[C@H]1CC[C@@H](C)[C@@H]2CC[C@@]1(C)O[C@@H]31,·,-3%,·,?,·,·
COc1ccc(/C(O)=C/c2nc3ccc(C(=O)NCCc4cccc(C)c4)cc3[nH]c2=O)cc1OC,0%,-8%,18%,3.3µM*,4%,-11%
O=C(/C=C/Nc1ccccc1O)c1ccco1,1%,21µM*,·,?,2.4µM*,?
COc1ccc2[nH]c(CN3CCN(CC=C(C)C)C(CCO)C3)c(C)c2c1 (configuration not stated),5%,-4%,·,18%,-6%,-6%
CCCCCCCC1=CC2=C(Cl)C(=O)C(C)(OC(C)=O)C(=O)C2=CO1 (configuration not stated),·,·,-4%,·,·,·
CC(=O)Nc1ccc(-c2cc(C(=O)O)c3cc4ccccc4cc3n2)cc1,·,·,0%[9.22 µM],·,·,·
COc1ccc(S(N)(=O)=O)cc1C(=O)OCCCOC(=O)c1cc(S(N)(=O)=O)ccc1OC,-15%,7.3µM*,·,-6%,-2%,-16%
C=CCSC1=NC(=O)/C(=C/c2cccs2)S1,-8%,?,20%,2%,19µM*,-5%
O=C(c1ccc2c(=O)n3c(nc2c1)CCCCC3)N1CCN(c2cccc(Cl)c2)CC1,1%,-3%,·,?,2%,-5%
Cn1c(N)c(C(=O)COC(=O)c2ccc3c(c2)OCCO3)c(=O)n(C)c1=O,0%,4%,-16%,10%,?,15%
NC(N)=NNC(=O)C(=O)O,·,·,10%[9.22 µM],·,·,·
SMILES,NPC1 promoter act,ELG1 genotoxic,SMN2 splice enh,ELG1 repair inh,FLuc counter,Rab9 prom act
Cc1ccc(C)n1-c1ccc(-c2ccn[nH]2)cc1,?,?,13µM*,?,12µM*,?
COc1ccc(OC(=O)/C=C/c2ccc([N+](=O)[O-])cc2)cc1,2%,-1%,·,-2%,7%,-10%[1.84 µM]
COC1=C(c2ccccc2)C(=O)c2ccccc2C1=O,-1%,-8%,-19%,-11%,-15%,13%
CC(CNC(=O)c1ccc(Cn2c(SCc3ccccc3)nc3cccnc32)cc1)c1ccccc1 (configuration not stated),·,·,·,·,4.8µM*,·
O=C(NCc1ccccc1)c1ccc2c(=O)n(CC3CCCO3)c(=S)[nH]c2c1 (configuration not stated),1%,0%,-7%,-23%,3%,-2%
COc1ccc(C(=O)NNC(=S)NC(=O)c2cccnc2)cc1,-1%,-2%,·,15%,1%,-19%
CCCCCCSc1ccc(-c2nc3ccc(C)cn3c2NC2CCCCC2)cc1,-2%,-2%,·,4%,5%,-4%
Cc1ccc(C(=O)Nc2ccc3c(c2)OCO3)cc1,0.63µM*,0.46µM*,7.9µM*,?,1.3µM*,0.56µM*
Cc1ccc2scc(N3CCN(c4ccccc4)CC3)c(=O)c2c1,·,·,·,·,17µM*,·
O=C(Cn1c(SCC(=O)Nc2ccc(F)cc2)nc2ccccc21)NCc1ccc(Cl)cc1,·,·,·,·,-1%,·
Cc1c(-c2ncn[nH]2)sc(C#N)c1-c1ccccc1,8%,2%,-18%,-3%,19µM*,-3%
CC(C)NC(=O)CSc1nc(-c2ccccc2)cs1,?,17%,?,?,19µM*,2.5µM*
CCCCn1c(SCC(=O)Nc2nnc(C(C)C)s2)nc2c1c(=O)n(C)c(=O)n2C,-4%,-22%,·,18µM*,13%,-12%
Cc1cc(C)c(S(=O)(=O)N2CCN(c3ccccn3)CC2)c(C)c1,-3%,-5%,·,0%,-2%,-6%
COc1ccc(NC(=O)C2CCN(S(=O)(=O)c3cccc4nonc34)CC2)cc1OC,-4%,0%,·,-2%,1%,3%
CNC(=O)NC(=O)C(C)Oc1ccccc1F (configuration not stated),-1%,0%,-19%,-10%,-1%,-3%
COc1ccc(-c2cc(C)no2)cc1S(=O)(=O)Nc1c(C)cc(C)cc1C,·,·,·,·,-1%,·
CCOC(=O)CSc1nc2c([nH]c3ccccc32)c(=O)n1-c1ccc(OCC)cc1,·,·,·,·,2%,·
O=C1NC(Cc2ccccc2)c2nc3ccc(F)cc3c(=O)n2-c2cc(Cl)ccc21 (configuration not stated),·,-3%,·,?,·,·
